Compound activity from PubChem BioAssay.
A selection: hits, their analogues and other compounds. The true share with any hit is near 7.4%.
M1 ag – agonists of M1 muscarinic receptor; CHO-M1 cells, Fluo-4 calcium fluorescence, agonist mode; stronger effect = higher value; B-score at 10 µM; 3% of 64,000 active;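 active = fluorescence rise, raw or as B-score row- and column-corrected plate score, outside the 99.7% band of its plate's samples, either direction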
M1 antagonist – M1 muscarinic receptor (rat) antagonism; P08482; CHO-M1 cells, Fluo-4 calcium, ACh EC80 antagonist mode; stronger effect = lower value; B-score at 10 µM; 3.4% of 64,000 active; AID 628;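 active = calcium fluorescence response, raw or row-and-column corrected B-score, differing from the plate sample mean either way at a set confidence level, mostly lower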
FXIIa inh mix – factor XIIa (human) inhibition, mixture screen; P00748; purified FXIIa, fluorogenic substrate, pooled mixtures; inhibition, % at 5 µM; 0.2% of 62,000 active;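 note: 0% = enzyme without compound and 100% = no enzyme blank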
D1 mod – allosteric modulators of human D1 dopamine receptor; P21728; HEK293 D1, CRE-luciferase, dopamine EC30 potentiation; actives deviate in either direction; B-score at 10 µM; 5.9% of 58,000 active; AID 641;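 active = luminescence count or its row- and column-corrected plate score outside the 99.7% band of the plate's sample wells, on either side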
Target sequence (P21728 whole entry, looked up): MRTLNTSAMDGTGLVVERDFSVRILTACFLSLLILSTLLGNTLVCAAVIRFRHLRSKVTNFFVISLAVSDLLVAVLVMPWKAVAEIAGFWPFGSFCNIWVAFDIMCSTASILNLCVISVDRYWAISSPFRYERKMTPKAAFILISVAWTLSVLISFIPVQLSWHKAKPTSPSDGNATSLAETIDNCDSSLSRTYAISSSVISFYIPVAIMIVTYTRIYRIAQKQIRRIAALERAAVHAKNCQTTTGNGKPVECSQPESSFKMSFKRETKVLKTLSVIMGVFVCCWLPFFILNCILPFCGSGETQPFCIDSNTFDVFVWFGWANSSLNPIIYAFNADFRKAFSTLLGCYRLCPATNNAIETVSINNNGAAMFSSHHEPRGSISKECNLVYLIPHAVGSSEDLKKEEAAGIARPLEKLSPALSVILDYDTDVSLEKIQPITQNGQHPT
FXIa inh mix – inhibitors of human coagulation factor XIa, pooled mixtures | P03951 | 0.19% of 62,000 active | inhibition, % at 5 µM | purified FXIa, fluorogenic substrate;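 note: each value is inhibition by a whole ten-compound pool holding the compound; 0% = enzyme with no mixture and 100% = wells lacking enzyme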
DAT uptake mod – changed human dopamine transporter uptake under cocaine IC80 | AID 449768 | Q01959 | B-score at 10 µM | LLC-PK1 hDAT cells, [14C]-dopamine uptake with cocaine IC80; actives deviate in either direction | 1.3% of 110,000 active;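 active = Z score or B-score, a plate-position-corrected score, falls beyond the plate's 99.7% confidence bounds, in either direction; inactive = both scores lie inside the 99.7% bounds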;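 note: scored against the spread of the other compound wells on the same plate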
M1 ag confirm – rat M1 muscarinic agonism, confirmation. 19% of 1,700 active. AID 1488. CHO-M1 cells, Fluo-4 calcium fluorescence, agonist mode; actives lie on both sides. fluorescence change (max-min) at 10 µM. shares compounds with M1 ag;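 active = fluorescence change differs from the solvent-only DMSO control mean at a set confidence level in both duplicate runs; inconclusive = differs from solvent-only control mean in just one of two runs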;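 note: an EC20 dose of acetylcholine follows compound addition during the same imaging run; raw fluorescence intensity difference in instrument units with no normalization to controls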
M4 ag counter – rat M4 muscarinic agonism, M1 counter-screen; CHO M4/Gqi5 cells, Fluo-4 calcium fluorescence, agonist mode; actives lie on both sides; 9% of 1,700 active; shares compounds with M1 ag; fluorescence change (max-min) at 10 µM; AID 1741;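 active = fluorescence change differing from the plate's solvent-only control wells at 99.7% confidence in both duplicates, whether higher or lower; inconclusive = differs from solvent controls in only one of two duplicates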
An asterisk follows results filed as active; u = inconclusive; x = no result shown. Cut-off read from the data, not from the text of the source, unless noted: active = inhibition above about 20% (passing the limit was not always enough); inactive = the rest.

SMILES	M1 ag	M1 antagonist	FXIIa inh mix	D1 mod	FXIa inh mix	DAT uptake mod	M1 ag confirm	M4 ag counter
COc1cc(C2C(C(C)=O)=C(O)C(=O)N2CCc2ccc(OC)c(OC)c2)ccc1O (stereo not given)	-0.169	0.532	10.0	-0.339	6.7	-0.125	x	x
COC(=O)/C(=C\Nc1ccc(Cl)cc1Cl)NC(=O)c1ccccc1	x	x	x	x	x	0.00573	x	x
COc1ccc2c(c1OC)C(=O)N1c3ccccc3C(=O)N(c3ccc(F)cc3)C21 (stereo not given)	13*	-1.7	9.7	x	4.3	-0.722	-13	-26.9
O=[n+]1c2c(n([O-])c3cc(F)c(N4CCCC4)cc31)CCC2	91.8*	0.514	-16.3	0.228	-0.1	-0.234	632*	549*
COc1cc(SC)ccc1C(=O)NCCCOC(C)C	0.222	1.18	-14.7	0.0581	11.9	0.745	x	x
Cn1c(=O)c2cc(S(=O)(=O)NC(Cc3ccccc3)C(=O)NCc3ccco3)ccc2n(C)c1=O (stereo not given)	0.978	-0.3	13.5	0.0412	-2.2	-0.613	x	x
COc1cc(C(=O)N2CCN(c3ccc(C)cc3C)CC2)cc(OC)c1OC	-0.558	1.02	-1.4	-0.778	6.1	1.24	x	x
O=C(NCCC1=CCCCC1)C1CCCN(c2nc3ccccc3o2)C1 (stereo not given)	6.79*	-0.269	9.1	-0.86	-0.6	-0.142	u	u
O=C(Nc1ccccc1-c1ccccc1)c1cccc([N+](=O)[O-])c1	x	x	x	x	x	-0.637	x	x
Cc1cc(Cl)ccc1OCC(=O)N1CCCCC1	2.21*	0.85	4.1	1.4	6.4	-0.0114	u	-29
O=C(Nc1cccc(F)c1)c1c(F)c(F)c(F)c(F)c1F	3.7*	-1.04	6.4	-0.943	1.7	-0.818	-0.429	-58.3
OCCOCCOCCn1c2ccccc2c2ccccc21	-0.18	0.709	9.0	-0.305	12.2	-0.0048	x	x
Cc1ccc(NC(=O)CS(=O)CC(=O)NCCCc2ccccc2)cc1Cl (stereo not given)	x	x	x	x	x	-0.249	x	x
CCCCCn1c(=N)n(CC(O)COc2ccccc2OC)c2ccccc21 (stereo not given)	3.08*	0.248	-36.6	-5.83*	3.4	2.48	2.86	11.1
CCOC(=O)Cc1csc(NC(=O)CSc2nnc(-n3nc(C)cc3C)c3ccccc23)n1	4.71*	-0.722	-0.7	-0.298	1.9	0.207	0.183	-19.7
COc1ccc(NC(=O)CCS(=O)(=O)c2cccc3nonc23)c(OC)c1	x	x	0.0	-0.0212	1.5	0.0415	x	x
Cc1ccc(/C=c2\sc3nc(-c4ccccc4Br)nn3c2=O)o1	-2.39	-0.483	11.8	0.554	12.4	x	x	x
Cc1ccc(C)c(N2CCN(Cc3nnnn3C3CCCCC3)CC2)c1	10.2*	0.00406	0.9	-0.0164	9.6	0.739	-6.38	-23.7
O=C(CSc1nnc(C2COc3ccccc3O2)o1)N1CCCc2ccccc21 (stereo not given)	2.5*	-1.23	-0.1	0.22	-3.3	0.726	u	-25.5
CCN1CCN(c2nc3c(C)cccn3c(=O)c2/C=C(\C#N)S(=O)(=O)c2ccc(C)cc2)CC1	9.69*	-0.53	x	-2.88	x	-1.23	u	40.5
CCOc1ccc(C(=O)Nc2ccc3c(c2)OCCO3)cc1OC	0.561	0.0116	-14.6	-0.0562	3.0	0.186	x	x
CCC(C)NC(=O)C1CC(c2cccc(OC)c2)=NO1 (stereo not given)	-1.69	-0.00535	-20.4	0.12	7.7	0.415	x	x
CCOC(=O)C1CCCN(Cc2cc(OC)c(O)c(OC)c2)C1 (stereo not given)	3.21*	-0.114	4.9	-0.182	-1.0	-0.653	59.9*	-39.9
COC(=O)c1cccc(NC(=O)/C(=C\c2ccccc2)NC(=O)c2ccccc2Cl)c1	x	x	x	x	x	1.34	x	x
Cc1cc(C)c2cc3c(ccn3C3OC[C@H](O)[C@H](O)[C@H]3O)cc2n1 (stereo not given in full)	36.3*	-0.622	15.0	-0.0416	5.2	-0.759	201*	156
SMILES	M1 ag	M1 antagonist	FXIIa inh mix	D1 mod	FXIa inh mix	DAT uptake mod	M1 ag confirm	M4 ag counter
CCn1c(N)c(C(=O)NCC2CCCO2)sc1=S (stereo not given)	6.69*	-0.0833	6.9	1.73	1.5	-0.489	-7.81	-3.52
CN(C)c1ccc(NC(=O)c2sc(SCC(=O)Nc3nccs3)nc2N)cc1	7.09*	-0.922	x	x	x	-0.588	-26.5	u
O=c1c2c3c(sc2nc2sc(CN4CCOCC4)cn12)CCCC3	-3.31*	-0.288	6.7	0.204	8.2	-0.432	-17.7	u
CCCN1Cc2cccc(C(=O)N3CCN(c4cc(Cl)ccc4C)CC3)c2C1=O	2.31*	-0.0161	5.8	1.13	1.8	1.38	u	-39.5
O=C(Nc1cccc(-c2nc3ncccc3o2)c1)c1cc2ccccc2o1	6.01*	-0.0977	x	-0.948	x	0.848	-17.8	u
N#CC(C(=O)NCCc1ccccc1)c1nc2ccccc2nc1N1CCOCC1 (stereo not given)	-0.27	-0.518	-19.3	0.25	-5.9	0.331	x	x
CCN=C1SC(C(=O)Nc2cccc(OCC)c2)CC(=O)N1CC (stereo not given)	7.6*	-0.411	-21.0	0.84	2.8	-0.163	-17.6	-14.6
Cn1c(C(=O)NC2CCCC2)cc2c(=O)n(C)c3ccccc3c21	4.1*	0.402	-0.5	-0.572	2.0	-0.582	-39*	-49.6
Cn1c(C(=O)N2CCc3ccccc3C2)cc2c(=O)n3ccccc3nc21	2.14	0.459	-7.2	2.93	-14.4	-0.0546	x	x
CC(SCc1ccccc1)C(=O)N/N=C/c1cc2c(cc1Br)OCO2 (stereo not given)	x	x	x	x	x	-1.27	x	x
Cc1cc(NC(=O)c2ccccc2F)n(-c2nc3ccccc3[nH]2)n1	-0.231	-0.144	x	3.88	x	-1.25	x	x
COC(=O)c1cc2c(=O)n3ccccc3nc2n(Cc2cccnc2)c1=N	-0.00173	-0.238	-30.1	0.937	4.5	0.746	x	x
CC(=O)Nc1ccccc1OCC(=O)c1cc(C)n(Cc2cccs2)c1C	3.11*	-2.4	-15.7	x	6.0	-0.575	22.3	-32.9
O=C(c1csc2ccccc12)N1CCCCCC1	-0.293	-0.253	-15.0	-0.215	-18.0	0.355	x	x
COc1ccc(C2C(C#N)=C(N)OC(C(C)(C)C)=C2C#N)cc1OC (stereo not given)	0.367	-0.407	-0.8	3.18	8.6	-0.0111	x	x
O=C(Nc1ccccc1NC(=O)c1c(F)c(F)c(F)c(F)c1F)c1c(F)c(F)c(F)c(F)c1F	2.89*	-1.64	7.9	-1.15	-3.7	1.62	-4.43	u
COC(=O)c1ccccc1NC(=O)c1cnn2c(C(F)F)cc(C3CC3)nc12	-0.428	-0.0561	3.1	0.397	3.2	-0.462	x	x
O=C(CCN1CCN(Cc2ccccc2)CC1)Nc1ccc(OCc2ccccc2)cc1	x	x	x	x	x	-0.958	x	x
C=CCn1c(=O)c2c(nc3n2CC(C)CN3c2cccc(OC)c2)n(C)c1=O (stereo not given)	1.94*	0.256	3.5	1.23	-0.6	0.389	-12.7	u
